Rows were chosen to be rich in hits. Some 6.9% of all compounds tested hit in one or more screens of this group.
Mdm2 MdmX PPI = disrupts the human Mdm2-MdmX interaction; O15151+Q00987; 330,000 tested, 3% active; SaOS-2 split-luciferase Mdm2/MdmX complementation, luminescence; inhibition, % at 8 µM; AID 485346;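 active = inhibition of at least 50% at 8 µM in the primary screen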
MPTP inh = permeability transition pore inhibition; isolated mouse mitochondria, Ca2+ swelling absorbance, 30 min; inhibition, % at 10 µM; 360,000 tested, 1.4% active; AID 602449;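 active = inhibition of 50% or more, scaled per plate between neutral and stimulator controls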
GRIN3A LBD mod = modulates the human NR3A ligand-binding domain; NR3A LBD differential scanning fluorimetry, Tm shift; 0% = protein alone, 100% = glycine-bound protein; Tm shift relative to glycine control, % at 25 µM; 340,000 tested, 2.5% active; AID 1259313;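 active = melting temperature shift of at least 10% of the positive control shift, at one fixed dose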
SKKanGAS inh = inhibitors of SKKanGAS S. pyogenes growth in kanamycin (SK-promoter or general growth effect); BacTiter-Glo, 6 h; inhibition, % at 7.5 µM; 300,000 tested, 1.3% active;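 active = mean replicate score, as percent of positive control median, at least 50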;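 note: strain carries kanamycin resistance gene driven by streptokinase promoter and grows in 40 µg/ml kanamycin; loss of luminescence reflects streptokinase promoter inhibition or plain growth inhibition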
CSC inhib = blocks cancer stem cells; cancer stem cell-like cells viability, luminescence; inhibition, % at 7.5 µM; 300,000 tested, 1.1% active; AID 2717; in the data active = inhibition above about 75%; tested in HMLE shEcad cells
Beta apoptosis = beta cell apoptosis inhibition. protection from apoptosis, % (no concentration beside the values). INS-1E cytokine-induced death, ATP luminescence, 48 h; percent of positive-control rescue, neutral wells zero. 300,000 tested, 0.8% active;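 active = Every replicate reaches about 75%, or at least half do and their mean reaches it too, limit read from the data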;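 note: higher means more ATP so stronger rescue from cytokine killing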
Hits are given with their value; n = inactive; x = not tested or not shown.

SMILES | Mdm2 MdmX PPI | MPTP inh | GRIN3A LBD mod | SKKanGAS inh | CSC inhib | Beta apoptosis
O=[N+]([O-])c1ccc2nc(NN=Cc3ccc(O)cc3)sc2c1 | x | n | 23.1 | x | x | x
O=C(Nc1ccc2nc([C@H]3C[C@H](O)[C@@H](CO)O3)[nH]c2c1)NC(c1ccccc1)c1ccccc1 | x | n | x | x | x | x
COc1ccc(CN(C)C(=O)c2ccncc2)c(OC)c1 | n | n | n | n | n | n
Cc1c(C(=O)Nc2ccc3oc(-c4cccnc4)nc3c2)oc2ccccc12 | n | n | 16 | n | n | n
COc1ccc(-n2c(SCC(=O)Nc3cccc4ccccc34)nc(O)cc2=O)cc1 | n | n | n | n | n | n
COc1cc(NC(=O)c2ccc3c(c2)OCCO3)ccc1NC(=O)c1cccs1 | n | n | n | n | n | n
O=C1CC(SC(=Nc2ccccc2)Nc2ccccc2)C(=O)N1c1cccc(Cl)c1 (stereo not drawn) | n | n | 10 | n | n | x
CC(=O)c1c(C)[nH]c(C(=O)COC(=O)c2cc(C)oc2C)c1C | n | n | n | x | x | n
CC(C)(C)CN1CCC(Oc2cccc(C(=O)NCCCOc3cccnc3)c2)CC1 | n | n | n | n | n | 105
COc1ccc(-c2cc(NC=O)c3ncc(-c4cccc(C(F)(F)F)c4)n3c2)cc1OC | x | n | x | x | x | x
CC(C)CN(C(=O)Cn1c(Cl)nc2c1c(=O)n(C)c(=O)n2C)C1CCS(=O)(=O)C1 (stereo not drawn) | n | n | n | n | n | n
CNc1nc(N/N=C/c2ccc([N+](=O)[O-])cc2)nc(Nc2ccccc2)n1 | n | n | 30 | n | n | x
Oc1ccc(N=Nc2c(O)ccc3ccccc23)cc1 | n | n | n | n | 78 | n
COc1ccc(Cc2nc3ccc(C(=O)N(C)CCCN4CCOCC4)cc3o2)cc1 | n | n | n | n | n | x
O=C(NCCc1ccccc1)c1cccc2c(-c3cccnc3)coc12 | x | n | x | x | x | x
Cc1cccc(NC(=O)c2ccc(Cl)c(S(=O)(=O)N3CCCCC3)c2)n1 | n | n | n | n | n | n
COC(=O)c1sc(NC(=O)c2c(C)noc2C)nc1C | n | n | n | n | n | n
COC(=O)c1ccc(NC(=S)Nc2ccc(O)cc2)cc1 | n | n | 20.2 | n | n | n
NC(N)=NS(=O)(=O)c1ccc(NC(=S)NC(=O)/C=C/c2cccs2)cc1 | n | n | 11 | n | n | n
Cc1ccc(S(=O)(=O)CCC(=O)Nc2nnc(-c3cccs3)o2)cc1 | n | n | n | n | n | x
O=C(Nc1ccc2c(c1)oc1ccccc12)c1ccc2c(c1)OCO2 | n | n | 25 | n | n | n
O=C(Nc1ccc(-c2nc3cccnc3s2)cc1)c1ccc(Br)o1 | n | n | 20 | n | x | x
Cc1ccc(-n2c(SCC(N)=O)nc3c(c2=O)C2(CCCC2)Cc2ccccc2-3)cc1 | n | n | 13 | n | n | n
COc1cc(OC)cc(C(=O)Nc2nc(CC(=O)NCc3ccccc3OC)cs2)c1 | n | n | n | 61.6 | x | n
CCCc1c(C(=O)N/N=C/c2c[nH]c3ccccc23)nnn1-c1nonc1N | x | n | x | x | x | x
SMILES | Mdm2 MdmX PPI | MPTP inh | GRIN3A LBD mod | SKKanGAS inh | CSC inhib | Beta apoptosis
CC1(C)Nc2ccccc2C(=O)N1c1ccc(Br)cc1 | n | n | 13 | n | n | n
O=C(O)CCn1cc(/C=C/C(=O)c2ccc(Cl)cc2)c(-c2ccc(Br)cc2)n1 | x | n | n | x | 106 | n
Cc1ccc2nc(SCC(=O)NC3CCS(=O)(=O)C3)[nH]c2c1 (stereo not drawn) | n | n | n | x | n | n
COc1cc(CN2CCN(CCCc3ccccc3)C(CCO)C2)cc(OC)c1O (stereo not drawn) | n | n | n | n | n | x
CC(=O)c1c(C)oc2c1C(=O)c1ccccc1C2=O | x | n | n | n | 82.6 | 96.5
COc1cccc(CC2(CO)CCCN(Cc3sc(N4CCCC4)nc3Cl)C2)c1 (stereo not drawn) | n | n | n | n | n | n
CCc1nnc(NS(=O)(=O)c2ccc(NCc3cc(Cl)cc(Cl)c3O)cc2)s1 | n | n | n | 54 | n | n
Cc1ccc2nc(SCC(=O)c3c(C)[nH]c4ccccc34)[nH]c2c1 | n | n | 11.8 | n | n | n
CCOC(=O)c1ccc(NC(=S)NC(=O)c2cncc(Br)c2)cc1 | n | n | n | n | n | n

Assay outcomes: PubChem, several laboratories
